Data: PubChem BioAssay AID1159580 (chemical genetic matrix, 2015)
Among all 5,500 compounds or so, about 2,000 (36%) were called active. Another 18% or so got no clear call; they are omitted. Rule as the data show it: active = normalized growth mostly below about 0.91 (no sharp cut-off); inconclusive = no clear call, values can overlap the other calls; inactive = mostly above about 0.92. The list shows a part of the results.

Assay: chemical genetic growth profiling, strain panel (AID 1159580);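 also: tested at 20 µM; growth read once vehicle control cultures reached saturation at 30 °C; 1 = growth at the plate median or of vehicle wells; lower values mean less growth of the strain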
Settings: S. cerevisiae deletion strains, growth OD
[1] = locus YAL013W, strain DEP1, active compounds read low
[2] = locus YDR150W, strain NUM1, active compounds read low
[3] = locus YGR078C, strain PAC10, active compounds read low
[4] = locus YHR030C, strain SLT2, active compounds read low
[5] = locus YJR075W, strain HOC1, active compounds read low
[6] = locus YNL128W, strain TEP1, active compounds read low
[7] = locus YNL153C, strain GIM3, active compounds read low
[8] = locus YNL322C, strain KRE1, active compounds read low
[9] = locus YPL055C, strain LGE1, active compounds read low

Measured: normalized growth

COC(=O)c1cc(OC)c(OC)c(OC)c1NS(=O)(=O)c1cc(OC)ccc1OC
inactive: [1] 0.999 | locus YBR229C, strain ROT2, active compounds read low 0.999 | locus YCL061C, strain MRC1, active compounds read low 0.974 | locus YDL101C, strain DUN1, active compounds read low 0.968 | locus YDL134C, strain PPH21, active compounds read low 1.02 | [2] 0.984 | locus YEL061C, strain CIN8, active compounds read low 1.03 | [3] 0.983 | locus YGR229C, strain SMI1, active compounds read low 1.01 | [4] 0.965 | locus YHR087W, strain rtc3, active compounds read low 1.03 | locus YJR043C, strain POL32, active compounds read low 0.987 | [5] 0.992 | locus YLR039C, strain RIC1, active compounds read low 0.984 | locus YLR058C, strain SHM2 (second series), active compounds read low 1.02 | locus YLR085C, strain ARP6, active compounds read low 1.02 | locus YLR262C, strain YPT6, active compounds read low 1.02 | locus YML094W, strain GIM5, active compounds read low 1.04 | locus YMR219W, strain ESC1, active compounds read low 1 | locus YMR263W, strain SAP30, active compounds read low 1 | [6] 1 | [7] 0.992 | locus YNL298W, strain CLA4 (second series), active compounds read low 0.987 | [8] 0.996 | locus YNR030W, strain Alg12, active compounds read low 1.01 | locus YOL006C, strain TOP1, active compounds read low 0.981 | [9] 1.03 | locus YPL241C, strain CIN2, active compounds read low 0.983 | locus YPR135W, strain CTF4, active compounds read low 0.969

COc1cc(C(O)C(=O)O)ccc1O (centres undefined)
inactive: [1] 0.996 | locus YAL040C, strain CLN3, active compounds read low 0.984 | locus YCL061C, strain MRC1 (second series), active compounds read low 0.994 | [2] 0.994 | locus YDR363W, strain ESC2, active compounds read low 1.01 | locus YER002W, strain NOP16, active compounds read low 1.03 | [3] 1 | [5] 0.991 | locus YMR307W, strain GAS1, active compounds read low 0.989 | [6] 0.986 | [7] 1.01 | locus YNL175C, strain NOP13, active compounds read low 0.992 | locus YNL197C, strain WHI3, active compounds read low 1.01 | locus YNL224C, strain SQS1, active compounds read low 1.02 | [8] 0.998 | locus YOR083W, strain WHI5 (second series), active compounds read low 1.01 | [9] 1.01

COc1ccc(C(C)=O)c(OC)c1
inactive: [4] 0.954 | locus YHR079C, strain IRE1, active compounds read low 0.952 | locus YJL095W, strain BCK1, active compounds read low 0.965 | locus YJR066W, strain TOR1, active compounds read low 0.953 | locus YLR113W, strain HOG1, active compounds read low 0.948 | locus YNL183C, strain NPR1, active compounds read low 0.895 | locus YOR231W, strain MKK1, active compounds read low 0.934 | locus YPL256C, strain CLN2, active compounds read low 0.909
